The list is not random: actives were taken first. Their share in the collection is about 11%.
BAZ2B block: BAZ2B (human) inhibition; Q9UIF8; AlphaScreen BAZ2B-H3K14Ac peptide displacement; Potency, µM (doses to about 114 µM), inactives show at the highest dose activity change, negative = inhibition, hits mostly inhibitors; hit rate 4.4% among 360,000; AID 504333; note: % is set by controls: 0 for no effect and ±100 for the full control effect; nearly all actives have a fitted effect of over 60% in size
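Complex of BAZ2B and biotin-H3K14Ac (50 nM apiece) forms over 30 min at RT, then faces library compounds up to 110 uM for another 30 min; AlphaScreen beads added, 20 min dark incubation, luminescence read.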
HP1b binding inh: blocks HP1-beta chromodomain binding to methylated histone tails | AID 540317 | hit rate 0.56% among 390,000 | Potency, µM (highest dose often 114 µM), for inactives: at the top dose activity change, negative = inhibition, actives largely listed as inhibitors | AlphaScreen HP1-beta / biotin-H3K9me3 peptide binding; note: nearly all actives have a fitted effect of over 70% in size
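AlphaScreen: HP1-beta (50 nM) preformed 30 min with biotin-H3(1-18)K9me3 peptide (50 nM) in PBS pH 7.4, 0.01% Tween-20. Compound added for 30 min at RT, then streptavidin donor/nickel chelate acceptor beads (10 ug/mL) for 30 min.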
L3MBTL1 block: L3MBTL1 (human) inhibition; Q9Y468; AlphaScreen L3MBTL1–H3K9me1 peptide binding; Potency, µM (highest dose often 57.1 µM), inactives show at the top dose activity, negative = inhibition, actives largely listed as inhibitors; hit rate 0.66% among 230,000; AID 485360; note: % is set by controls: 0 for no effect and ±100 for the full control effect; nearly all actives have a fitted effect of over 60% in size
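Displacement of a biotinylated histone H3(1-15) peptide monomethylated at Lys9 (75 nM) from L3MBTL1 (50 nM) was measured by AlphaScreen after a 30 min room-temperature compound incubation; cefsulodin titration served as intraplate control.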
G9a inh: blocks human histone lysine methyltransferase G9a; G9a H3K9 monomethylation, AlphaScreen, 2 h; Potency, µM (top dose mostly 102 µM), inactives show at the top dose activity, negative = inhibition, most hits filed as inhibitors; hit rate 8.8% among 350,000; note: % is set by controls: 0 for no effect and ±100 for the full control effect; nearly all actives have a fitted effect of over 75% in size
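Using a bead-based AlphaScreen, monomethylated H3K9 product from 2 h room-temperature reactions (G9a 20 nM, peptide 500 nM, SAM 20 uM) was detected with 0.5 ug/mL rabbit anti-H3K9me1 antibody.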
JMJD2A Tudor: blocks the human JMJD2A Tudor domain. O75164. AlphaScreen JMJD2A-Tudor / H3K4me3 peptide binding. Potency, µM (highest dose often 114 µM), inactives show at the top dose activity change, negative = inhibition, usual class: inhibitors. hit rate 4.4% among 390,000; note: % is set by controls: 0 for no effect and ±100 for the full control effect; nearly all actives have a fitted effect of over 50% in size
An asterisk follows results filed as active; ? = inconclusive; nt = not tested or not shown; [ ] = remark or other dose. Calls come from the whole dose curve; as a rule, active = well fitted inhibition curve with a large enough effect; inconclusive = small, poorly fitted or top-dose-only effect; inactive = no such curve, though single readings can be large or run the other way. Potency is the fitted concentration of half-maximal effect.

SMILES	BAZ2B block	HP1b binding inh	L3MBTL1 block	G9a inh	JMJD2A Tudor
OCC(O)/C=N/Nc1nc(N2CCCCC2)nc(N2CCCCC2)n1 (centres undefined)	-17%	54%	nt	56µM*	-5%
Cc1c2cc(O)c(=O)cc-2oc2cc(O)c(O)cc12	4.5µM*	0.71µM*	2.8µM*	7.9µM*	1.4µM*
CCC(=O)Nc1ccc(N2CCCCC2)c(C(=O)Nc2ccc(OC)cc2)c1	-1%	-6%	nt	70%	?
COc1ccccc1C1C(C(=O)c2ccco2)=C(O)C(=O)N1c1cc(C)on1 (centres undefined)	-21%	25%	nt	?	-9%
NS(=O)(=O)c1ccc(NC(=O)CSc2nnc3n2CCCCC3)cc1	nt	35%	-8%	nt	-11%
Cc1cccc(Oc2nc3ccccn3c(=O)c2/C=C(\C#N)c2nc3ccccc3s2)c1C	-1%[57.1 µM]	56%	nt	5.6µM*	2%
COc1cc(C(=O)N2CCN(C(=O)c3cccc4ccccc34)CC2)cc(OC)c1OC	-12%	-4%	nt	17%	-18%
O=C(CCn1c(=O)oc2ccccc21)NCc1ccc2c(c1)OCO2	5%	30%	34%	3%	8%
CCc1ccc(C2CC(=O)N(c3cccc(C(F)(F)F)c3)C3=C2C(=O)OC3)cc1 (centres undefined)	-17%	18%	nt	3%[59 µM]	-13%
CC(C)(C)c1ccc(C(=O)N2CCC(c3nc4ccccc4o3)CC2)cc1	-7%	29%	nt	-35%[59 µM]	-15%
CCC1=NN(C(=O)c2ccc(Br)cc2)C(O)(c2ccccc2)C1 (centres undefined)	50µM*	18%	-29%	18%	-32%
COc1ccccc1NC(=O)CSc1nnc(-c2nonc2NC(C)=O)n1-c1ccccc1	-10%	42%	nt	6%[59 µM]	-8%
Cc1cccc(OCC(=O)NC(Cc2c[nH]c3ccccc23)C(=O)O)c1C (centres undefined)	-25%	-6%	nt	40µM*	-29%
O=C(O)CC(NNC(=O)c1ccccc1)C(=O)Nc1cccc([N+](=O)[O-])c1 (centres undefined)	?	20%	nt	50µM*	?
CC(C)OCCCNC(=O)C(NS(=O)(=O)c1ccc2c(c1)c(=O)n(C)c(=O)n2C)c1ccccc1 (centres undefined)	-4%	nt	4%	14µM*	nt
CCn1cc2nc(SCc3ccc(F)cc3)n(CCc3ccccc3)c(=O)c2n1	2%	20%	nt	0%[59 µM]	-13%
COc1ccc(-c2cc(C(=O)NCc3ccco3)c3ccccc3n2)cc1OC	nt	29%	nt	nt	0%
COc1ccc(CC2(C)OC(c3ccc(C)cc3)=NN2C(C)=O)cc1 (centres undefined)	11%	26%	17%	10%	0%
Cc1onc(-c2ccccc2)c1C(=O)Nc1cccc(S(=O)(=O)N2CCCCC2)c1	nt	14%	-7%	nt	-18%
CC1CCCCN1C(=O)CNCC1CCCO1 (centres undefined)	-15%	?	-4%	2%	0.89µM*
CCNc1c(NC(=O)c2ccccc2OCC)c(=O)oc2ccccc12	-1%	5%	nt	6%[59 µM]	-10%
O=C(NNc1ccc(F)cc1F)c1c(F)cccc1Cl	-2%	-4%	4%	-2%	-14%
O=C(Nc1ccc(NC(=O)c2cccs2)cc1)c1cccs1	25%	19%	nt	-3%[59 µM]	1%
Cc1ccc2c(c1)N(C(=O)c1ccc(F)cc1)C(C)(C)CC2(C)c1ccccc1 (centres undefined)	-2%	28%	nt	-1%[59 µM]	7%
CCOc1ccc2[nH]c(=O)c(=O)[nH]c2c1	-6%	21%	nt	-30%[12.7 µM]	5%
O=C(O)CC1Sc2nnc(COc3ccc(Cl)cc3)n2N=C1c1ccccc1 (centres undefined)	-11%	6%	nt	25µM*	-12%
Cc1ccc(C)c(S(=O)(=O)/N=C2\C=C(NS(=O)(=O)c3ccccc3)C(=O)c3ccccc32)c1	10µM*	?	nt	14µM*	22µM*
COCCNC(=S)N/N=C1\CC(C)CC(C)(C)C1 (centres undefined)	?	1%	6%	50µM*	-25%
COc1ccc(OC)c(-c2cc(C(=O)Nc3cccc(Cl)c3C)no2)c1	5%	18%	nt	10%[59 µM]	-14%
CN(C)c1ccc2c(c1[N+](=O)[O-])Cc1ccccc1-2	nt	?	nt	nt	16µM*
